About 83,000 compounds went through this panel and 20% of them were active in at least one assay; those are over-represented in the sample as a whole.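 Plates (96-well) were seeded with cells, treated with compound at one concentration, and incubated for 48 hours before percent growth was determined.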 Values without a mark were called inactive. Calls of active or inactive are those of the source. Rule for the calls: active = growth percent below 10; inactive = the rest.

For eight compounds, growth results are on record in PubChem BioAssay (NCI).

What all share (test): NCI-60 one-dose screen, 48 h (100 = growth as untreated, 0 = no growth, -100 = all killed)
The subject of test [1] is HT29 colon. Particulars: 10 µM unless noted.
The subject of test [2] is SNB-75 CNS. Conditions: 10 µM unless noted.
Test [3] deals with SNB-19 CNS. Particulars: 10 µM unless noted.
In test [4] the test system is PC-3 prostate. Particulars: 10 µM unless noted.
Test [5] deals with UACC-62 melanoma. Conditions: 10 µM unless noted.
Test [6] has as its system LOX IMVI melanoma. Particulars: 10 µM unless noted.
The subject of test [7] is SK-MEL-28 melanoma. Particulars: 10 µM.
Test [8] relates to SK-MEL-2 melanoma. Particulars: 10 µM unless noted.
Test [9] concerns SN12C renal. Conditions: 10 µM unless noted.
Test [10] deals with UO-31 renal. Conditions: 10 µM unless noted.
The subject of test [11] is TK-10 renal. Particulars: 10 µM unless noted.
Test [12] deals with ACHN renal. Conditions: 10 µM unless noted.
Test [13] has as its system CAKI-1 renal. Particulars: 10 µM unless noted.
The subject of test [14] is A498 renal. Particulars: 10 µM unless noted.
For test [15], the system named is MOLT-4 leukemia. Conditions: 10 µM unless noted.
Test [16] deals with SR leukemia. Conditions: 10 µM unless noted.
Test [17] deals with CCRF-CEM leukemia. Conditions: 10 µM unless noted.
In test [18] the test system is U251 CNS. Particulars: 10 µM unless noted.
For test [19], the system named is SK-MEL-5 melanoma. Particulars: 10 µM unless noted.
Test [20] has as its system EKVX NSCLC. Particulars: 10 µM unless noted.

For the compound `COC(=O)[C@H]1CCCN1C(=O)[C@H]1CCCN1C(=O)[C@H](Cc1c[nH]c2ccccc12)NC(=S)Nc1cc(C(F)(F)F)cc(C(F)(F)F)c1`, the growth in [1] was 7.55% (active); in test [2], 52.8%; in [3] it was 51.3%; in test [4], 39.9%; in test [5] it was 57%; in test [6], 34.5%. The growth in test [7] was 54.8%; in test [8], 94.9%; in test [9], 51%; in [10] it was 45.5%; in test [11] it was 80.9%; in [12] it was 49%. The growth in test [13] is 38.6%; in test [14] it was 77%; in [15], 29.4%; in test [16], 4.48% (active).

In the case of `O=C(CSc1ncccc1C(=O)O)Nc1ccc(Oc2ccccc2)cc1`, the growth in test [1] was 115%; in [2] it was 88.3%; in [3] it was 106%; in [4] it was 99.8%; in test [5] it was 116%; in [6], 92.1%. Further, the growth in test [7] was 105%; in test [8], 106%; in test [9], 102%; in test [10], 78.1%; in test [11] it was 105%; in test [12], 107%. In addition, the growth in [13] was 95.8%; in [14], 96.7%; in test [17] it was 99.6%; in test [15], 84.6%; in [16] it was 78.2%.

On to `COC(=O)c1c2c(c(C)[n+]([O-])c1C)C(=O)C(NCc1ccc(Br)cc1)=CC2=O`, for which the growth in [1] was 9.96% (active); in [2], 84.5%; in test [18], 9.45% (active); in test [4], 27.6%; in test [19], -93.1% (active); in [5], -16.2% (active). The growth is 16.9% in test [6]; 65.3% in [7]; 47.1% in test [8]; 31.8% in test [20]; 4.82% (active) in [9]; 60.9% in test [10]. The growth in test [11] is 84.4%; in test [12] it was 32.6%; in test [17], 34.3%; in test [15], 35%; in test [16] it was 30.2%.

With `CCN(CC)CCNC(=O)C(Cl)=C1C(Cl)=C(Cl)C(Cl)=C1Cl`, the growth in test [1] is 41.3%; in test [2], 48.4%; in test [18] it was 40.8%; in [4], 56.2%; in test [19], 47%; in [5], 55.1%. Moreover, the growth in test [6] was 22.6%; in test [7], 72.7%; in test [8], 47.6%; in [20], 87.8%; in test [9] it was 47.8%; in [10] it was 43.6%. Moreover, the growth in [11] was 59.4%; in [12] it was 48.6%; in test [13], 6.11% (active); in test [14], 71.8%; in test [15] it was 15%; in test [16], 34.8%.

`COc1ccc(-c2nsc3c2NC(=O)CC3c2cccc(OC)c2)cc1` (stereo unspecified): the growth was 8.58% (active) in test [1]; -17.5% (active) in [2]; 37.8% in [18]; 23.8% in [4]; 31.6% in [19]; 41.5% in [5]. Besides, the growth was 50.3% in [6]; 45.3% in test [7]; 34.1% in test [8]; 66.9% in test [9]; 46.3% in [10]; 61.9% in [11]. For the same compound, the growth in [12] is 55.1%; in [13], 32.9%; in test [14], 27.4%; in test [17] it was 14.2%; in test [15], 32.2%; in test [16], 24.3%.

On to `CCN1C(=O)N(CC)C2C1NN=c1s/c(=C3\C(=O)N(C(C)C)c4ccccc43)c(=O)n12` (stereo unspecified), for which the growth in [1] is 2.15% (active); in [2], 41.2%; in test [18], 20.6%; in test [4], 25.8%; in [19], 2.79% (active); in [5] it was 16.9%. Besides, the growth was 20.7% in test [6]; 57.4% in test [7]; 23.8% in [8]; 31.5% in test [20]; 21.6% in test [9]; 45.4% in test [10]. In addition, the growth in [11] is 56.5%; in test [12], 25.4%; in [13], 31.8%; in test [14], -2.49% (active); in test [17], 9.92% (active); in [15], 13.8%. Moreover, the growth in test [16] is 10.6%.

For the compound `COc1ccc(CN2CCCC(C(=O)c3ccc(C(F)(F)F)cc3)C2)c(O)c1` (stereo unspecified), the growth in test [1] is 1.6% (active); in test [2] it was -1.83% (active); in test [18] it was 18.5%; in test [4], 25.6%; in test [19], 19.6%; in test [5] it was 28.3%. In addition, the growth in [6] was 25.5%; in test [7], 36.4%; in [8], -43.2% (active); in test [9] it was 31.8%; in test [10], 26.4%; in [11], 34.6%. In addition, the growth in test [12] was 38%; in test [13], 32.6%; in [14], 15.2%; in test [17] it was 8.95% (active); in test [15] it was 13.6%; in [16], 3.77% (active).

`O=C1NC(=S)NC(=O)C1=Cc1cn(Cc2cn(Cc3cccc4ccccc34)nn2)c2ccccc12`: the growth in test [1] was 114%; in [3], 97.9%; in test [18], 102%; in [4], 93.9%; in test [19], 93.9%; in test [5], 88.3%. In addition, the growth is 91.1% in test [6]; 103% in [7]; 114% in test [8]; 96.4% in [20]; 94.4% in test [9]; 67.7% in test [10]. In addition, the growth is 134% in [11]; 96% in [12]; 80.3% in test [13]; 83.7% in test [14]; 98.7% in test [17]; 96.2% in test [15].
